From the supplement of paper PMC10849652
Targets with a hit are over-represented here; the source holds about 7,900 in all. About 0.6% of all pairs of compound and target were hits. Unmarked numbers belong to inactive results.

Columns and labels:
Test in all cases: log2 fold change, soluble protein after heating vs DMSO (PISA); higher = thermal stabilisation; K562 cells, 10 uM, 30 min; active = over 0.2 and 3.5 SD of the protein, either way, in both replicates (recomputed)
[1] = compound: NC(=O)Nc1cc(-c2cccc(F)c2)sc1C(=O)N[C@H]1CCCNC1
How it was run: (§1)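 K562 cells at 2×10^6 cells/mL were given 10 μM compound for 30 min. Aliquots then went through 3 min of heating across 48°C-58°C, were pooled, and were extracted in PBS with 0.5% NP-40 at 4°C, and the supernatant after 21,000xg for 90 min was quantified by TMTpro 16plex LC-MS/MS with channel sums equalised. Thermal stability relative to control samples, from duplicates, is given as log2 fold change.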

[2] = compound: NC(=O)c1cnc(N[C@@H]2CCCC[C@@H]2N)nc1Nc1cccc(-n2nccn2)c1
How it was run: as §1

[3] = compound: NC1(c2ccc(-c3nc4ccn5c(=O)[nH]nc5c4cc3-c3ccccc3)cc2)CCC1
How it was run: as §1

[4] = compound: NCC(=O)Nc1ccc(-n2nc(C(F)(F)F)cc2-c2ccc3c(ccc4ccccc43)c2)cc1
How it was run: as §1

[5] = compound: Nc1ccccc1NC(=O)c1ccc(CNC(=O)OCc2cccnc2)cc1 [entinostat]
How it was run: as §1

[6] = compound: O=C(CCCCCCC(=O)Nc1ccccc1)NO [vorinostat]
How it was run: as §1

[7] = compound: O=C(CCCCCCNC(=O)c1cnc(N(c2ccccc2)c2ccccc2Cl)nc1)NO [citarinostat]
How it was run: as §1

[8] = compound: O=C(O)c1ccc2c(c1)nc(Nc1cccc(Cl)c1)c1ccncc12 [silmitasertib]
How it was run: as §1

[9] = compound: O=C1NC(=O)C(c2cnc3ccccn23)=C1c1cn2c3c(cc(F)cc13)CN(C(=O)N1CCCCC1)CC2
How it was run: as §1

[10] = compound: c1cc(OCCN2CCCCC2)cc(-c2n[nH]c3ccc(-c4nnc[nH]4)cc23)c1
How it was run: as §1

[11] = compound: c1cn2cc(-c3ccc4cn[nH]c4c3)nc(Nc3ccc(N4CCOCC4)cc3)c2n1 [entospletinib]
How it was run: as §1

UniProt Q68DK7, sequence (Q68DK7 whole entry, looked up): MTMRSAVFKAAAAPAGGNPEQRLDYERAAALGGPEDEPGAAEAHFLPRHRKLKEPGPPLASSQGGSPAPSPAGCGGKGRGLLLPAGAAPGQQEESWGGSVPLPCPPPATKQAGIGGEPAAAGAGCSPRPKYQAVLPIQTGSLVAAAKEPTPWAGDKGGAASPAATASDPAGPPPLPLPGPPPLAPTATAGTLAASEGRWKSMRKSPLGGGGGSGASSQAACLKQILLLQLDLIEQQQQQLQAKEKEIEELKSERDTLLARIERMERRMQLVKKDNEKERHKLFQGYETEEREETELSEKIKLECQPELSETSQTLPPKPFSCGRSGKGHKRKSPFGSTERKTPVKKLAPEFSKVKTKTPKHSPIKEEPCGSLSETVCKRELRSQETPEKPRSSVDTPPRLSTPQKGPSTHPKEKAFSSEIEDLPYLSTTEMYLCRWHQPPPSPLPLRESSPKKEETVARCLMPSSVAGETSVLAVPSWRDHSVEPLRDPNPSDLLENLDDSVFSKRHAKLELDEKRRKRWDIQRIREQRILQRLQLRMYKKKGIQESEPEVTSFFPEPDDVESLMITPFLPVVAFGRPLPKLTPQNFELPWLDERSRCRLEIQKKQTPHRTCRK
UniProt Q9UMY1, sequence (Q9UMY1 whole entry, looked up): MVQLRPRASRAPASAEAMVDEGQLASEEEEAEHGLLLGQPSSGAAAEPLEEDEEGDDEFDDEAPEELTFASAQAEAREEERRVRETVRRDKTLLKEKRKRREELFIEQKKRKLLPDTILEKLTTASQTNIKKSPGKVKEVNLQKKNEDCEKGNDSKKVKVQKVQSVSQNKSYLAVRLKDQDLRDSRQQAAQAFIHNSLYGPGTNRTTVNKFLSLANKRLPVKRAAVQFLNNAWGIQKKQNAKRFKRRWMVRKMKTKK
UniProt Q9NZT2, sequence (Q9NZT2 whole entry, looked up): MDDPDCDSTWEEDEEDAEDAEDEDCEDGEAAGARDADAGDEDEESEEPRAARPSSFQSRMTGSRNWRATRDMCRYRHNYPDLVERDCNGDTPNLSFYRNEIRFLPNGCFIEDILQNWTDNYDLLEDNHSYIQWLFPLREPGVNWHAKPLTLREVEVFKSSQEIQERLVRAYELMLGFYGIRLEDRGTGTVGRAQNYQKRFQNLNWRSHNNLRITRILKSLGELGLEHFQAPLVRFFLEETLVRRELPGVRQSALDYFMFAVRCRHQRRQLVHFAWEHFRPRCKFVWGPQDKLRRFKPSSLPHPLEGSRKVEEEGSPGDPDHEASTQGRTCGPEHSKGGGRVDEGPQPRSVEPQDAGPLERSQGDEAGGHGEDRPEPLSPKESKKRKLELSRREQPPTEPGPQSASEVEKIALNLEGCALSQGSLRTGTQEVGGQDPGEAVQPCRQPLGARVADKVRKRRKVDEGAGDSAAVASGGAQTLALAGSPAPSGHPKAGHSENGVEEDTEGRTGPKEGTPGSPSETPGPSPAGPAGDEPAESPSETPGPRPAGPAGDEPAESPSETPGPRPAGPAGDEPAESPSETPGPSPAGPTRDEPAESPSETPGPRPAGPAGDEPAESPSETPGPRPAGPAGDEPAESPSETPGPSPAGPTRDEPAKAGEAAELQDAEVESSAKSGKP
UniProt Q9Y2I1, sequence (Q9Y2I1 whole entry, looked up): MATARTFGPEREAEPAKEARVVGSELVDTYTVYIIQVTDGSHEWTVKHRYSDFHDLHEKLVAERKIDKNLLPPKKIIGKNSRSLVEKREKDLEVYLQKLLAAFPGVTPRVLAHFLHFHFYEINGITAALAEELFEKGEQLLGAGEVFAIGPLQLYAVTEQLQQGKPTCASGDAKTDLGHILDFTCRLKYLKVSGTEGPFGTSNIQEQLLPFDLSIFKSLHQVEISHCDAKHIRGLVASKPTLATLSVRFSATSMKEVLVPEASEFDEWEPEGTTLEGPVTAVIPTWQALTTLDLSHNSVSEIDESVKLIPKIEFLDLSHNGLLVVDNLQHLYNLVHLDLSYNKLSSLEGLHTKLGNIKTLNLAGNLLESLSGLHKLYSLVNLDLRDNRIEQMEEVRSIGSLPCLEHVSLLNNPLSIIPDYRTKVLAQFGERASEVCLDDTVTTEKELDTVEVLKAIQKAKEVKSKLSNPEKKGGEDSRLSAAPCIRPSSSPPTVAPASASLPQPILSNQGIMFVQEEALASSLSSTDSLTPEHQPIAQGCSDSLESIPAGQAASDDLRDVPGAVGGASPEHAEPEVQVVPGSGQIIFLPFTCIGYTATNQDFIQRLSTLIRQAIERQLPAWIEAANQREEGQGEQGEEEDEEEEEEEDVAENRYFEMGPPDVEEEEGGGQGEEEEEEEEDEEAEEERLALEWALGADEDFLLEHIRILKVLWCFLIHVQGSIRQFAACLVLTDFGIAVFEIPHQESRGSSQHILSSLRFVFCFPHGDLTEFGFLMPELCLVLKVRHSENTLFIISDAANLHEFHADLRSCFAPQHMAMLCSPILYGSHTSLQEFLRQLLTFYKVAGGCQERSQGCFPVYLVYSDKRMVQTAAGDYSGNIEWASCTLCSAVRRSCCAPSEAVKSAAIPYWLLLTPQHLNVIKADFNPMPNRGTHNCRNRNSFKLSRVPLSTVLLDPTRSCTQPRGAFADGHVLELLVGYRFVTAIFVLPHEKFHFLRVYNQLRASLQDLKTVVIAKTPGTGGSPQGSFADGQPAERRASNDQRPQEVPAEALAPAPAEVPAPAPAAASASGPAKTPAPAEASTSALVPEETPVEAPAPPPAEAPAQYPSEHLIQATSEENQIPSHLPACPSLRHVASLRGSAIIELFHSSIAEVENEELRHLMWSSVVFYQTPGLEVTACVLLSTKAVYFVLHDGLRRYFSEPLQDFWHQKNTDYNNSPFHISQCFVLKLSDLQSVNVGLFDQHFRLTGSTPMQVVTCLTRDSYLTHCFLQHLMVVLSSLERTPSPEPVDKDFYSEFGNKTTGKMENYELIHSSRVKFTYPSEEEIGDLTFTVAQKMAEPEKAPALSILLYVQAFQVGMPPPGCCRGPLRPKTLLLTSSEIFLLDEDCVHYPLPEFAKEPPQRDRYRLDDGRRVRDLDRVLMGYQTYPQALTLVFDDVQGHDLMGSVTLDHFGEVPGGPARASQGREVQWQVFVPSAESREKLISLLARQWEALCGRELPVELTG
UniProt Q96RE7, sequence (Q96RE7 whole entry, looked up): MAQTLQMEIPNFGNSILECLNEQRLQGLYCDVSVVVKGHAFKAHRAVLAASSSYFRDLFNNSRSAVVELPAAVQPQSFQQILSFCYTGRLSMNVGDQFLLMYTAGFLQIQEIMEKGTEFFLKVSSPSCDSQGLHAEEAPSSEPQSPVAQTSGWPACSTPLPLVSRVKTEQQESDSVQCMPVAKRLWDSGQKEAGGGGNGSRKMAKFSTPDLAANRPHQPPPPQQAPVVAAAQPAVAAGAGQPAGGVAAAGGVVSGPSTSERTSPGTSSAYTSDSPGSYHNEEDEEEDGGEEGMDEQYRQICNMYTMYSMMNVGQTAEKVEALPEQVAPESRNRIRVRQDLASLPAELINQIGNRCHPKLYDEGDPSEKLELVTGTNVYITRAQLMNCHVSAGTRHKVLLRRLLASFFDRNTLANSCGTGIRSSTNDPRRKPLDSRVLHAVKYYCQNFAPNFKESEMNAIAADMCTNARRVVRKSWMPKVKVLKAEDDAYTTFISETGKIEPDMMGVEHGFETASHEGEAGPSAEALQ
UniProt P46087, sequence (P46087 whole entry, looked up): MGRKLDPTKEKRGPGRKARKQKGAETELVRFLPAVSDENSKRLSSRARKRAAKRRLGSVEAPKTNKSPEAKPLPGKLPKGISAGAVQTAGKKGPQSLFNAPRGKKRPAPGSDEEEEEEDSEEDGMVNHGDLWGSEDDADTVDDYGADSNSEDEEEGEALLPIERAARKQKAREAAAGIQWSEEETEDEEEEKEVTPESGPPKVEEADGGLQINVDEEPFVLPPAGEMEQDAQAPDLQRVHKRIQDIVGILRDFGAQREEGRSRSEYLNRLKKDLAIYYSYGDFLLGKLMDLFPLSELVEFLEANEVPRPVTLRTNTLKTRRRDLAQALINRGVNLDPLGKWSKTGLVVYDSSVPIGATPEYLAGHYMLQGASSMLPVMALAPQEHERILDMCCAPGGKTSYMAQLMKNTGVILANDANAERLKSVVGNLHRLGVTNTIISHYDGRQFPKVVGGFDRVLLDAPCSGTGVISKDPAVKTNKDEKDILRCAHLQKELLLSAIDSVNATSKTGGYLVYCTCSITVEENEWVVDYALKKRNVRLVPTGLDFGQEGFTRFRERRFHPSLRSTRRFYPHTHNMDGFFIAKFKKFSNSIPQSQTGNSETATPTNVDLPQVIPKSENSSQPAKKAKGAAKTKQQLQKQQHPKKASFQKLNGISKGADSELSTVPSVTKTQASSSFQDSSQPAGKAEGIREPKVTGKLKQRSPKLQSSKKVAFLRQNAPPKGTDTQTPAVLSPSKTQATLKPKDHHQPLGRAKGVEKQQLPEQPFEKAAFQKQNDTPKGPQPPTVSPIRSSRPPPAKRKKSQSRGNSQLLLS
UniProt Q8NCF5, sequence (Q8NCF5 whole entry, looked up): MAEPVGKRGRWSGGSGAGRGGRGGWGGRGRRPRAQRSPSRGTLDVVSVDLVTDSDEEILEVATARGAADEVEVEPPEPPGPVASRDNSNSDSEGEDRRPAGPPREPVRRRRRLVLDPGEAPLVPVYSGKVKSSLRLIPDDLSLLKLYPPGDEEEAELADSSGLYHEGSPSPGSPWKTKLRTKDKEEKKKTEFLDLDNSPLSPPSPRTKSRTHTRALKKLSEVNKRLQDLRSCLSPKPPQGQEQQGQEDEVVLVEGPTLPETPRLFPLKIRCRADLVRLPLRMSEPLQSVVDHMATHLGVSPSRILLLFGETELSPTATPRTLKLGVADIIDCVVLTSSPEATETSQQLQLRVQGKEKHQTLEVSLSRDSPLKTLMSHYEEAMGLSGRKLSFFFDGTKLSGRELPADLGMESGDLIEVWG
UniProt O00483, sequence (O00483 whole entry, looked up): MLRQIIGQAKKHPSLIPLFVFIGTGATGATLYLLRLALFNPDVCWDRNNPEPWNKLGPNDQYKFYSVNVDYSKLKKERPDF

| Target | log2 fold change [1] | log2 fold change [2] | log2 fold change [3] | log2 fold change [4] | log2 fold change [5] | log2 fold change [6] | log2 fold change [7] | log2 fold change [8] | log2 fold change [9] | log2 fold change [10] | log2 fold change [11] |
| --- | --- | --- | --- | --- | --- | --- | --- | --- | --- | --- | --- |
| NISCH (UniProt Q9Y2I1) | -0.052 | -0.293 | -0.354 | -0.168 | 0.101 | 0.09 | 0.023 | 0.065 | 0.081 | -0.147 | 0.045 |
| NOL7 (UniProt Q9UMY1) | 0.107 | 0.131 | 0.316 | 0.177 | -0.079 | -0.042 | -0.101 | 0.166 | 0.121 | -0.218 | 0.033 |
| NACC1 (UniProt Q96RE7) | 0.099 | -0.082 | -0.173 | -0.075 | 0.062 | 0.148 | 0.235 | -0.027 | -0.257 | -0.057 | -0.019 |
| OGFR (UniProt Q9NZT2) | 0.049 | -0.198 | 0.015 | 0.068 | -0.02 | 0.096 | 0.121 | 0.003 | -0.019 | -0.092 | -0.008 |
| NOP2 isoform 4 (UniProt P46087) | 0.205 | 0.241 | 0.408 | 0.3 | -0.163 | 0.014 | -0.04 | 0.288 | 0.344 | -0.095 | 0.147 |
| NDUFA4 (UniProt O00483) | 0.026 | 0.009 | -0.075 | -0.013 | 0.061 | -0.11 | 0.037 | -0.005 | -0.056 | -0.098 | 0.025 |
| NFATC2IP (UniProt Q8NCF5) | -0.016 | -0.017 | -0.087 | -0.011 | 0.035 | 0.078 | 0.075 | -0.017 | 0.02 | -0.011 | -0.054 |
| MSL1 (UniProt Q68DK7) | -0.032 | -0.085 | -0.024 | -0.036 | 0.016 | 0.104 | 0.047 | -0.152 | -0.153 | 0.017 | -0.078 |
| OTUD4 (UniProt Q01804) | 0.006 | 0.026 | 0.071 | 0.001 | -0.051 | 0.016 | -0.016 | 0.02 | 0.033 | -0.061 | 0.105 |
| OSTM1 (UniProt Q86WC4) | -0.035 | -0.029 | -0.319 (active) | 0.003 | 0.006 | 0.072 | 0.064 | 0.034 | -0.037 | -0.037 | 0.118 |
